Inconclusive results are not listed. The source made the active and inactive calls. The calls were made as follows: active = hit-call score of the fitted dose curve at least 0.9, where 1 is the maximum; inconclusive = response in the unintended direction; inactive = score below 0.9.
Assay: CCTE_Harrill_HTTr_CellCount_MCF7: CCTE's Cell Proliferation Assessment for the High-Throughput Transcriptomics (HTTr) Platform, Harrill Lab (AID 2284012);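 also: cells exposed to compound for six hours; intended direction is loss of nuclei count meaning fewer cells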
From the text: This is a cell-based assay that evaluates cell viability and cell growth using high content imaging to count the number of Hoechst-labeled nuclei that are present in an assay well in 384-well format.This is a cell-based assay that evaluates cell viability and cell growth in MCF-7 cells. This was part of a full screening experiment. High content imaging is used to count the number of Hoechst-labeled nuclei that are present in an assay well in 384-well format.The assay component endpoint CCTE_Harrill_HTTr_CellCount_MCF7 was analyzed with bidirectional fitting relation to DMSO as the negative control and baseline of activity. Using a type of viability reporter, loss-of-signal activity can be used to understand changes in cell count. To generalize the intended target to other relatable targets, this assay endpoint is annotated to cell cycle, where the subfamily is cell count.
Chemicals were tested in MCF7 cells in an eight point dilution series with a six hour exposure duration.

outcome, inactive:
CCOc1ccc2ccccc2c1, OCCS, O=C(c1ccccc1)C1(O)CCCCC1, CO[Si](OC)OC, CCCCC(CC)COC(=O)CC#N (stereo not given), O=c1ccc2ccc(O)cc2o1, O=C[C@H](O)[C@@H](O)[C@@H](O)CO, CCOCCOC(=O)C=Cc1ccc(OC)cc1, CCCCCCCCCCCCCCCC=O, COc1c2occc2c(OC)c2c(=O)cc(C)oc12, CC(=O)C(=NNc1ccc(-c2ccc(NN=C(C(C)=O)C(=O)Nc3ccc(C)cc3C)c(Cl)c2)cc1Cl)C(=O)Nc1ccc(C)cc1C, Nc1c(S(=O)(=O)O)cc(Nc2ccccc2)c2c1C(=O)c1ccccc1C2=O, COC(=O)Nc1nc2ccc(S(=O)c3ccccc3)cc2[nH]1 (stereo not given), Cc1ccc2[nH]c3cc4c(=O)c5cc(C)ccc5[nH]c4cc3c(=O)c2c1, O=C1CC2(CCCC2)CC(=O)N1CCCCN1CCN(c2ncccn2)CC1, CCCCc1nc(Cl)c(CO)n1Cc1ccc(-c2ccccc2-c2nnn[nH]2)cc1, Cc1ncc(C[n+]2csc(CCO)c2C)c(N)n1, O=C(c1ccc(Cl)cc1)c1ccc(Cl)cc1, Cc1cc(N=Nc2c(O)ccc3ccccc23)c(S(=O)(=O)O)cc1Cl, CC(=O)C(O)O, C=C1CCC2CC1C2(C)C (stereo not given), CC1=CC(=O)C(C(C)C)CC1 (stereo not given), O=C(c1ccccc1)c1ccc(O)cc1, CCCCCCCC/C=C\CCCCCCCC(=O)OC, NCCNCCNCCNCCN, O=C(O)CCc1ccccc1, CC(=CC(C)(C)C)CC(C)(C)C, CN1[C@@H]2CC[C@H]1CC(OC(=O)C(CO)c1ccccc1)C2 (stereo not given in full), CCC(=O)O[C@H]1[C@H](O[C@@H]2[C@@H](C)[C@H](O[C@H]3C[C@@](C)(OC)[C@@H](O)[C@H](C)O3)[C@@H](C)C(=O)O[C@H](CC)[C@@](C)(O)[C@H](O)[C@@H](C)C(=O)[C@H](C)C[C@@]2(C)O)O[C@H](C)C[C@@H]1N(C)C, NC[C@H](O)c1ccc(O)c(O)c1, O=c1cc(-c2ccccc2)oc2c1ccc1ccccc12, CCCCCCCCOC(=O)c1ccccc1C(=O)O, CC(CC(C)(C)C)CC(C)(C)C, Nc1nc2nc[nH]c2c(=O)[nH]1, C/C(=C\c1ccc(C(=O)O)cc1)c1ccc2c(c1)C(C)(C)CCC2(C)C, O=C(O)c1ccccc1C(=O)OC1CCCCC1, CC1CN(c2cc3c(cc2F)c(=O)c(C(=O)O)cn3-c2ccc(F)cc2F)CCN1 (stereo not given), CCCCCC1=C(C)CCC1=O, NC(=O)N1c2ccccc2CC(=O)c2ccccc21, [K+]
